Screening data from PubChem.
Compounds with a hit are over-represented: about 3.8% of the library has one in this group of screens.
KCNH2 WT inh – blocks the wildtype human KCNH2 potassium channel; Q12809; U2OS, BacMam KCNH2, thallium flux FluxOr; active compounds read low; activity change, % at 1.84 µM; 340,000 tested, 0.37% active;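 active = maximum activity change below -70%; inconclusive = maximum activity change between -70% and -50%; inactive = maximum activity change above -50%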; also: % is scaled to controls: 0 for no effect and ±100 for the full control effect
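U2OS cells transduced with wild-type KCNH2 virus are loaded with FluxOr dye for 45 min, and thallium flux is measured in kinetic reads before and after stimulation buffer. Rate constants are normalized to DMSO controls.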
MBNL1 CUG block – blocks human MBNL1 binding to CUG repeat RNA. TR-FRET MBNL1-His/biotin-(CUG)12 binding, 665/545 ratio. Potency, µM (doses to about 57.5 µM), inactives show at the top dose activity change, negative = inhibition, most hits filed as inhibitors. 280,000 tested, 0.036% active; active = well fitted inhibition curve with a large enough effect in the signal ratio, with a control signal flat, not every such curve was filed as active; inconclusive = small, poorly fitted or top-dose-only effect, or effect the other way, or a change in a side signal; inactive = no such curve, though single readings can be large or run the other way; the % refers to the signal ratio; also: potency is read from the fitted curve at half-maximal effect; % is scaled to controls: 0 for no effect and ±100 for the full control effect
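His-tagged MBNL1 binding to biotinylated (CUG)12 RNA was measured by TR-FRET using terbium anti-His antibody (0.055 ng/ul final) and streptavidin-XL665 (5 nM final). Compounds were titrated 92 nM to 58 uM; 60 min at room temperature.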
CBFb RUNX1 block – blocks binding between human CBF-beta and RUNX1 | Q01196+Q13951 | AlphaScreen CBFb-His/RUNX1-biotin binding, biochemical | Potency, µM (titrated, usually from 59.8 µM), without a hit: top-dose activity, negative = inhibition, usual class: inhibitors | 230,000 tested, under 10 active | AID 1477; also: % of control where 0% means no effect
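CBF-beta (His) and RUNX1 (biotin), 30 nM each; 20 min preassociation; + compound, 15 min; + beads 50 ng each (Ni, streptavidin), 90 min; RT; AlphaScreen read.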
VDR inh – blocks the human vitamin D receptor; P11473; VDR-SRC2-3 peptide fluorescence polarization, 2 h; Potency, µM, for the others: max response, negative = inhibition, actives largely listed as inhibitors; 400,000 tested, 0.93% active; also: potency is read from the fitted curve at half-maximal effect; % is scaled to controls: 0 for no effect and ±100 for the full control effect
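Two reagent solutions held at 4 deg C in the dark were dispensed, compounds pinned at 23 nl, and the mixture incubated 2 h at room temperature. Read-out: fluorescence polarization of VDR–SRC2-3 peptide binding.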
KCNH2 3.1 inh – blocks the human KCNH2 3.1 channel isoform. U2OS KCNH2 3.1, thallium flux FluxOr; active compounds read low. activity change, % (tested at about 1.8 µM). 340,000 tested, 0.95% active. AID 720553;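 active = maximum activity change below -70%; inconclusive = maximum activity change from -70% to -50%; inactive = maximum activity change above -50%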;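 also: thallium influx rate constant from kinetic fluorescence after stimulation buffer; % is scaled to controls: 0 for no effect and ±100 for the full control effect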
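U2OS cells transduced with KCNH2 3.1 mutant virus (1.77 x 10^8 /mL, 4 h), plated overnight at 37 C, loaded 45 min with FluxOr dye plus Red40 quencher. Thallium flux rate constant from kinetic reads after stimulation buffer, normalised to controls.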
PLK1 PBD block – inhibitors of human PLK1 polo-box domain binding; Plk1 PBD binding of FITC phosphopeptide, fluorescence polarization; Potency, µM, without a hit: max response, negative = inhibition, actives largely listed as inhibitors; 360,000 tested, 2.8% active; AID 720504; also: potency is read from the fitted curve at half-maximal effect; series mostly up to about 57 µM; % is scaled to controls: 0 for no effect and ±100 for the full control effect; nearly all actives have a fitted effect of over 65% in size
Numbers without * were called inactive; ? = inconclusive; nt = not tested or not shown; [ ] = dose if it differs, or a comment. Unless noted, calls follow the shape of the dose curve; as a rule, active = well fitted curve in the direction sought with a large enough effect; inconclusive = small, poorly fitted or top-dose-only effect, or another doubt; inactive = no such curve, though single readings can be large; an effect the other way counts as inactive or inconclusive.

SMILES | KCNH2 WT inh | MBNL1 CUG block | CBFb RUNX1 block | VDR inh | KCNH2 3.1 inh | PLK1 PBD block
Cc1c(C(=O)N2CCCCCC2)c(S(=O)(=O)Nc2ccc(OC(F)(F)F)cc2)c(C)n1C | nt | nt | nt | 0% | nt | nt
COc1ccc(NC(=O)Cn2nnc(C(=O)NCc3cccs3)c2N)c(OC)c1 | 11 | -3% | nt | -24% | 4 | 24µM*
COc1ccccc1N1CCN(C(=O)COc2cc(C)ccc2C)CC1 | 0 | -5% | 8% | 40µM* | 11 | 21µM*
CCCCNc1c2c3c(cccc3n(C)c1=O)C(=O)c1ccccc1-2 | -8 | ? | ? | 1% | -3 | 2.4µM*
CCN(CC)CCNC(=O)c1ccc2c(c1)N(Cc1ccccc1)C(=O)c1ccccc1S2=O (stereo unspecified) | nt | nt | nt | -19% | nt | nt
CN(C)c1ccc(-c2cc(NCc3ccccc3)ncn2)cc1 | nt | nt | nt | -24% | nt | nt
COC(=O)C1C(=O)CC(C)(O)C(C(=O)OC)C1/C=C/c1ccccc1 (stereo unspecified) | 4 | -10% | 0% | -12% | -13 | -7%
COC(=O)c1cccc2c1-c1ccccc1/C2=N\NC(N)=O | -147* | ? | nt | -13% | -190* | -11%
O=Cc1cn(CC(=O)N2CCCCC2)c2ccccc12 | -2 | -10% | 7% | -20% | 4 | -12%
Cc1ccc2nc(-c3c[nH]c4ccccc34)c(Nc3ccccc3)n2c1 | nt | nt | nt | -11% | nt | nt
CSc1ccc(N2CCN(CCCNC(=O)Nc3ccccc3F)CC2)cc1 | 38 | -4% | -6% | -4% | -78* | -4%
COc1cc(CN2CCC(C)CC2)ccc1OCc1ccccc1 | 29 | -4% | nt | -13% | -14 | -11%
O=C(O)C1=CC[C@@H](c2ccc(Cl)cc2)N(S(=O)(=O)c2ccc(Cl)cc2)[C@H]1c1cccc(Cl)c1 | -13 | nt | nt | -6% | -17 | 30µM*
CCCCn1c(NC(=O)c2ccco2)c(S(=O)(=O)c2ccc(C)cc2)c2nc3ccccc3nc21 | -10 | 42% | 0% | ? | 13 | ?
CCCC(CC)Sc1nc2c([nH]1)c(=S)n(C)c(=O)n2C (stereo unspecified) | -92* | nt | nt | -1% | -14 | -3%
O=C(Nc1ccccc1C(=O)O)c1cccc(S(=O)(=O)N2CCCC2)c1 | nt | nt | nt | -2% | nt | nt
O=C(NCCc1csc(-c2cccnc2)n1)c1cccc(C(F)(F)F)c1 | nt | nt | nt | -9% | nt | nt
CCCCn1cnc2c1c(=O)[nH]c(=O)n2CCCC | 5 | 0% | -23% | -8% | 21 | 12µM*
O=S(=O)(Nc1cccnc1)c1cccnc1 | -1 | nt | nt | 18% | -6 | -14%
COC(=O)c1cc(NC(=O)CC2CCCC2)cc(C(=O)OC)c1 | 0 | -3% | nt | -4% | -73* | 5%
O=C(NCC1CCCO1)C(Cc1ccccc1)N1C(=O)C2C3C=CC(C4CC34)C2C1=O (stereo unspecified) | 6 | -4% | 1% | ? | -27 | 11µM*
CCOc1ccc(CCNS(=O)(=O)c2ccc(-c3ccc(=O)[nH]n3)o2)cc1OCC | -1 | ? | nt | -5% | 15 | -6%
Cc1ccc(-n2nc(CO)c(C(=O)NCCCCc3ccccc3)n2)cc1C | nt | nt | nt | 3% | nt | nt
CCCc1c(C(=O)OCC)sc(N)c1C#N | 9 | ? | 0% | -11% | -20 | 19µM*
c1ccc2c(c1)nnn2Cc1nnc2sc(-c3ccc4c(c3)OCCO4)nn12 | 3 | 6% | 0% | 8% | 0 | 11µM*
SMILES | KCNH2 WT inh | MBNL1 CUG block | CBFb RUNX1 block | VDR inh | KCNH2 3.1 inh | PLK1 PBD block
CCOC(=O)c1c(C)n(-c2ccc(OC)cc2)c2ccc(O)c(CN(C)C)c12 | 2 | -6% | -3% | -12% | 0 | 30µM*
O=C(CSc1nnnn1C1CCCCC1)N1CCCC1 | -2 | -9% | 6% | -21% | -4 | -10%
CCC1=NN2C(=N)/C(=C\c3ccc(OCCOc4ccc(NC(C)=O)cc4)cc3)C(=O)N=C2S1 | 6 | -1% | nt | -5% | -3 | ?
Cc1c(C(=O)N(Cc2ccc(N(C)C)cc2)Cc2ccco2)oc2cc(Br)ccc12 | nt | nt | nt | 11% | nt | nt
CC(=O)C1=C(O)C(=O)N(CCC(=O)O)C1c1ccccc1[N+](=O)[O-] (stereo unspecified) | 8 | 12% | 5% | 6% | 19 | -9%
CCOc1ccc(N(C(C)C(=O)N2CCCC2)S(C)(=O)=O)cc1 (stereo unspecified) | -12 | -5% | nt | ? | 2 | 19µM*
C/C=C/Cn1c(SCc2ccc(Cl)cc2)nc2c1c(=O)[nH]c(=O)n2C | -5 | 1% | 3% | ? | 9 | ?
Cn1ncc2c(=S)nc(Cl)[nH]c21 | 2 | nt | nt | ? | 5 | 27µM*
CCc1ccccc1NC(=O)c1sc(-n2nc(C)c(Cc3ccccc3)c2C)nc1C | nt | nt | nt | 14% | nt | nt
Cc1cc[n+](Cc2ccc([N+](=O)[O-])cc2)cc1 | -2 | 23% | 4% | 9% | -12 | -4%
CCOc1ccc(C(=O)c2cn(CC(=O)Nc3ccc4c(c3)OCCO4)c3ccc(F)cc3c2=O)cc1 | nt | nt | nt | -7% | nt | nt
CCOC(=O)N1CCc2c(sc(NCc3ccc(N(C)C)cc3)c2C(=O)Nc2ccc(OC)cc2)C1 | nt | nt | nt | -18% | nt | nt
COc1ccc(CN2CCN(Cc3ccc4ccccc4c3)CC2)cc1OC | -12 | 0% | nt | -24% | -88* | 0%
Cc1c(NC(=O)Nc2ccc([N+](=O)[O-])cc2)c(=O)n(-c2ccccc2)n1C | 11 | 10% | nt | ? | 18 | 9.5µM*
O=C1Nc2cc(C(=O)NCCCN3CCCC3)ccc2S/C1=C\c1ccccc1 | 5 | ? | nt | 13% | 2 | -13%
